Measured values from PubChem BioAssay.

target: Dihydroorotate dehydrogenase (quinone), mitochondrial (Plasmodium falciparum (isolate 3D7)) (UniProt Q08210); experiment: PfDHODH enzyme inhibitors, primary screen, biochemical, C-terminal His tag, absorbance 600 nm (AID 1175); details: DCIP absorbance 600 nm, higher = more signal, called active from +8 up or from −8 down;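 note: recombinant parasite enzyme with a five histidine tag at its C terminus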
Note: test concentration not given here.

Sequence of Dihydroorotate dehydrogenase (quinone), mitochondrial (Plasmodium falciparum (isolate 3D7)) (Q08210 whole entry, looked up): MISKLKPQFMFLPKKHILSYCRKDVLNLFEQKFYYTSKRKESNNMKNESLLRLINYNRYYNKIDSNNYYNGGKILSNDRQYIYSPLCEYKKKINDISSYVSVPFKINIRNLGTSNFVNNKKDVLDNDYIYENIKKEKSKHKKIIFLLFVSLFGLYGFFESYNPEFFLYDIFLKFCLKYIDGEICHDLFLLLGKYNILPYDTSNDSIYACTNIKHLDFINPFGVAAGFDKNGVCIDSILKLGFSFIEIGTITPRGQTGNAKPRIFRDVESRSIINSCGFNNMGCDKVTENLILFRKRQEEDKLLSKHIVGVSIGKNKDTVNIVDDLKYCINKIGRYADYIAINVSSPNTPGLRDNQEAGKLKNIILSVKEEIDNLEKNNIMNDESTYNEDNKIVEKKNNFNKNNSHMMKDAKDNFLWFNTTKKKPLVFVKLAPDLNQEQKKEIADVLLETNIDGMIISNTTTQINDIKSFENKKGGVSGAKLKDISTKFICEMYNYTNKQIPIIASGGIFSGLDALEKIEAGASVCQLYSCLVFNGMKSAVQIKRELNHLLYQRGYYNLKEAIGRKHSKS

Composite z-score, inactive:
CCOC(=O)C[C@H]1[C@H](OC(=O)c2ccccc2-c2ccccc2)[C@@H](NC(=O)c2ccc3ccccc3n2)c2cc(OCCCO)ccc2N1C(=O)c1ccccc1 0.742
COC(=O)[C@@]1(Cc2ccc(OC)cc2)[C@H]2c3cc(C(=O)N4CCCC4)n(Cc4ccc(S(C)(=O)=O)cc4)c3C[C@H]2CN1C(=O)c1ccccc1 -1.16
C=C[C@@H](C)[C@@H](OC(=O)Nc1ccc(SC)cc1)c1ccc(OCCO)cc1 0.05
NCCCCCNC(=O)[C@@H]1C[C@@H]2C(=O)N3CCC[C@H]3C(=O)N2[C@@H]1c1ccc(O)cc1 0.509
O=C1OCCC/C=C\[C@H]2OC34C=CCN(c5ccc6ccccc6c5)C(=O)[C@H]3N(CCCO)C(=O)[C@@H]4C12 (some centres not stated) -0.818
CC(=O)NCCCC[C@@H]1NC(=O)[C@@H]2C[C@H](C(=O)NCCCCCCN)[C@H](c3cccc(OCCO)c3)N2C1=O 0.23
COCCOC(=O)N1C(=O)[C@@]2(c3cc(C#CCNC(N)=O)ccc31)[C@H](c1ccc(OCCO)cc1)N1[C@H](c3ccccc3)[C@H](c3ccccc3)OC(=O)[C@H]1[C@@H]2C(N)=O -0.0174

tested on: not listed separately; experiment: P. aeruginosa biofilm formation inhibitors, primary screen, strain PAO1, LB-PBS medium, absorbance 600 nm (AID 1176); details: P. aeruginosa PAO1 growth/biofilm, A600, 12 h; higher = more signal

z-score, inactive:
CC(C)(C)OC(=O)CC[C@]1(C(=O)N2CCCCC2)COC(c2ccc(OCCCO)cc2)=N1 -1.17
O=C1[C@@]23C=C(Br)[C@H](C[C@@H]2COC3)[C@@]12CO2 0.224
O=C1C[C@@](C(=O)NCc2ccccc2)(c2ccc([N+](=O)[O-])cc2)[C@@H](c2ccc(CO)cc2I)N1CC12CC3CC(CC(C3)C1)C2 0.593
O=C1C[C@@](C(=O)NCC(F)(F)F)(c2ccc([N+](=O)[O-])cc2)[C@@H](c2ccc(CO)cc2)N1CC12CC3CC(CC(C3)C1)C2 0.36
CN1C(=O)C2C=CC(C(O)c3ccc(I)cc3)N(Nc3ccccc3)C2C1=O (configuration not stated) 0.683
COc1cc(C(O)C2C=CC3C(=O)N(Cc4ccccc4)C(=O)C3N2n2cnnc2)cc(OC)c1OC (configuration not stated) 1.6
C=C(COC)/C(=C/C[C@@H](OC(=O)c1ccncc1)c1ccccc1OCCO)c1cc(C(=O)OC)ccc1OC 0.825
CC(C)C[C@@H]1NC(=O)[C@@]23C(=O)N[C@@H](Cc4ccccc4)C2[C@H](C)[C@@]2(C)O[C@H]2C3/C=C/C/C=C\CNC(=O)[C@@H](C)NC1=O (some centres not stated) -0.131
CCCNC(=O)[C@@]1(Sc2ccc(C)cc2)CC(=O)N(C(C)C)[C@@H]1c1ccc(CO)cc1I 0.0714
CN1C(=O)C2C(C1=O)C1C=C(CCCO)C2C(c2cccs2)N1Cc1cc2c(cc1Br)OCO2 (configuration not stated) -0.131
C=C(CCCC)/C(=C/C[C@H](OC(C)=O)c1ccc(OCCO)cc1)c1cc(C(=O)OC)ccc1OC 0.825
COC(=O)[C@@]1(Cc2ccc(OC)cc2)[C@H]2c3cc(C(=O)N4CCCC4)n(Cc4ccc(OC(F)(F)F)cc4)c3C[C@H]2CN1C(=O)c1ccccc1 0.343
CS(=O)(=O)CCOC(=O)C1=CC(CCCO)=CC(C2CC2)N(Cc2cccc(OC(F)(F)F)c2)C=C1C(=O)OCCS(C)(=O)=O (configuration not stated) 0.342
COC(=O)C1=CC(CCCO)=CC(C)N(Cc2cccc(OC(F)(F)F)c2)C=C1C(=O)OC (configuration not stated) 0.227
[N-]=[N+]=NCc1ccccc1[C@@H]1OC(c2ccc(OCCCO)cc2)=N[C@]1(Cc1ccccc1)C(=O)NCCN1CCOCC1 -0.279
CC(C)C(=C=CC[C@@H](O)c1cccc(OCCO)c1)C[C@@H](O)c1ccccn1 -0.0342
O=C(NCC(O)CO)[C@@]1(CCS(=O)(=O)c2ccccc2)COC(c2ccc(OCCCO)cc2)=N1 (some centres not stated) -0.043
CCOC(=O)C1=C[C@@H](c2ccccc2)N(S(=O)(=O)c2ccc(C)cc2)[C@H]1c1ccccc1 0.878
CC(C)OC(=O)CC(=O)CC(O)c1ccc([N+](=O)[O-])cc1 (configuration not stated) -0.088
COC(=O)C1N=C(c2ccc(OCCCO)cc2)N(c2ccccc2)O1 (configuration not stated) -1.1
NC(=O)NCC#Cc1ccc2c(c1)[C@]1(C(=O)N2)[C@H](C(=O)N2CCN(c3ncccn3)CC2)[C@H]2C(=O)O[C@H](c3ccccc3)[C@H](c3ccccc3)N2[C@@H]1c1ccc(OCCO)cc1 1.91
[N-]=[N+]=Nc1ccccc1C[C@]1(C(=O)O)N=C(c2ccc(OCCCO)cc2)O[C@H]1c1ccccc1 0.258
C=C(/C(=C/C[C@@H](OC(C)=O)c1ccc(OCCO)cc1)c1cc(C(=O)OC)ccc1OC)C(C)C 0.437
COc1ccc(NC(=O)O[C@H]2[C@@H]3OC(=O)[C@H](Cc4cccc(Br)c4)C/C=C/C[C@@H](Cc4cccc(Br)c4)C(=O)O[C@H]3[C@@H](OC)O[C@@H]2CO)cc1 0.47
[N-]=[N+]=NCc1ccccc1[C@H]1OC(c2ccc(OCCCO)cc2)=N[C@@]1(CCS(=O)(=O)c1ccccc1)C(=O)NCc1ccccc1 -0.4
COc1cc(NN2C(C(O)C3CCCCC3)C=CC3C(=O)N(C)C(=O)C32)cc(OC)c1OC (configuration not stated) 0.462
O=C1[C@@H]2[C@@H](CC(COc3ccccc3)=C3[C@@H](CCc4ccccc4)OB(O)C[C@@H]32)C(=O)N1Cc1ccccc1 0.306
O=C1OCCC=C[C@H]2OC34C=CCN(c5ccc(Cl)cc5)C(=O)[C@H]3N(CCCCCCO)C(=O)[C@@H]4C12 (some centres not stated) -0.786
CCOC(=O)C[C@H]1[C@H](OC(=O)c2ccccc2-c2ccccc2)[C@@H](NC(=O)c2ccc3ccccc3n2)c2cc(OCCCO)ccc2N1C(=O)c1ccccc1 -0.165
COC(=O)[C@@]1(Cc2ccc(OC)cc2)[C@H]2c3cc(C(=O)N4CCCC4)n(Cc4ccc(S(C)(=O)=O)cc4)c3C[C@H]2CN1C(=O)c1ccccc1 0.122
C=C[C@@H](C)[C@@H](OC(=O)Nc1ccc(SC)cc1)c1ccc(OCCO)cc1 0.119
NCCCCCNC(=O)[C@@H]1C[C@@H]2C(=O)N3CCC[C@H]3C(=O)N2[C@@H]1c1ccc(O)cc1 -0.102
O=C1OCCC/C=C\[C@H]2OC34C=CCN(c5ccc6ccccc6c5)C(=O)[C@H]3N(CCCO)C(=O)[C@@H]4C12 (some centres not stated) -0.636
CC(=O)NCCCC[C@@H]1NC(=O)[C@@H]2C[C@H](C(=O)NCCCCCCN)[C@H](c3cccc(OCCO)c3)N2C1=O -0.0617
COCCOC(=O)N1C(=O)[C@@]2(c3cc(C#CCNC(N)=O)ccc31)[C@H](c1ccc(OCCO)cc1)N1[C@H](c3ccccc3)[C@H](c3ccccc3)OC(=O)[C@H]1[C@@H]2C(N)=O 0.858
